# Assay results taken from PubChem BioAssay (NCI).
# The panel holds about 79,000 compounds, 15% with a hit somewhere; the sample as a whole holds those more often. A number with no mark means an inactive call. Active and inactive are the calls of the source. Rule as the data show it: active = growth inhibition above about 70%; inactive = the rest.
# What was measured:
# [1] = NCI Yeast Anticancer Drug Screen. Data for the rad50 strain (AID 155);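 also: 0% = growth of vehicle-only cultures of the same strain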; conditions: S. cerevisiae rad50 strain growth inhibition; at 50.0 µM; stronger effect = higher value
# In short: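 DNA repair mutant yeast, compound exposure, growth read-out; inhibition is taken relative to vehicle.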
# [2] = NCI Yeast Anticancer Drug Screen. Data for the mec2-1 strain (AID 157); conditions: S. cerevisiae mec2-1 strain, at 50.0 µM, stronger effect = higher value
# In short: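 mec2-1 yeast strain, carrying an alteration in DNA damage repair or cell cycle control, was exposed to compounds; growth inhibition was measured relative to vehicle-treated controls.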
# [3] = NCI Yeast Anticancer Drug Screen. Data for the sgs1 mgt1 strain (AID 161);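 also: 0% = growth of cultures given vehicle only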; conditions: S. cerevisiae sgs1 mgt1 strain, at 50.0 µM, stronger effect = higher value
# In short: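 Growth of a repair-deficient yeast mutant was monitored after compound treatment and expressed as inhibition relative to vehicle-treated cultures.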
# [4] = NCI Yeast Anticancer Drug Screen. Data for the cln2 rad14 strain (AID 165);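 also: 0% = growth equal to vehicle treated cultures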; conditions: S. cerevisiae cln2 rad14 strain, at 50.0 µM, stronger effect = higher value
# In short: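 Yeast carrying cln2 and rad14 alterations (cell cycle control and DNA damage repair) were exposed to compounds. Growth inhibition was measured against vehicle-treated controls.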
# [5] = NCI Yeast Anticancer Drug Screen. Data for the bub3 strain (AID 167); conditions: S. cerevisiae bub3 mutant strain, at 50.0 µM, stronger effect = higher value
# In short: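 In this screen, a yeast mutant lacking normal mitotic checkpoint function is challenged with compound. Relative growth versus vehicle gives the inhibition value.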
# [6] = NCI Yeast Anticancer Drug Screen. Data for the mlh1 rad18 strain (AID 175); conditions: S. cerevisiae mlh1 rad18 strain growth inhibition; at 50.0 µM; stronger effect = higher value
# In short: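 Growth inhibition of the yeast strain was measured after compound exposure and expressed relative to vehicle-treated controls. The strain carries defined defects in DNA damage repair.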
SMILES,growth inhibition [1],growth inhibition [2],growth inhibition [3],growth inhibition [4],growth inhibition [5],growth inhibition [6]
CC(=O)NNc1nc(C)c(C(=O)NNC(=O)C(=O)Nc2ccc(Cl)cc2)s1,27%,-0.4%,16.5%,-63.2%,20%,22.9%
Cc1nc(-c2ccccc2)ncc1C(O)CN1CCOCC1 (stereo unspecified),12.8%,11.2%,17.4%,13.7%,-23%,6.95%
Cc1ncc([N+](=O)[O-])n1CC[N+](C)([O-])CCCCn1ccnc1[N+](=O)[O-] (stereo unspecified),16.9%,-20.6%,20.6%,-41.5%,-3.95%,-9%
N#Cc1c(-c2ccccc2)cc(-c2ccc(Cl)cc2)[nH]c1=S,5.3%,8.2%,-19.1%,20.5%,42.2%,4.65%
CCOC(=O)c1c(C)c(C)cc(C)c1C,-4.75%,-7.6%,-5.45%,6.15%,2.3%,-10.8%
CC1=[N+]([O-])c2ccccc2C(=O)C1=O,35.3%,12.3%,35.3%,33.6%,41.1%,27.1%
[Cl][Mn][Cl],10.2%,6.4%,17.4%,-7.15%,-4.75%,-0.15%
CCCCCCCCCCCC(=O)Oc1c(Cl)cc(Cl)c(OC(=O)C(=O)Oc2c(Cl)cc(Cl)c(OC(=O)CCCCCCCCCCC)c2Cl)c1Cl,-26.1%,-21.9%,-11.2%,16.9%,-4.2%,-19.9%
CCC(C)c1cnc(CC(C)C)c(=O)[nH]1 (stereo unspecified),8.9%,-44.2%,17.2%,4.85%,-9.6%,0.85%
CC(=O)NC(CCCCN(Cc1ccccc1)C(=O)N(C)N=O)C(=O)NCc1ccccc1 (stereo unspecified),0.3%,-6.7%,24.4%,-0.15%,-22.9%,-6.4%
CC(O)C(O)C(O)C(O)C=O (stereo unspecified),-13.2%,-11.8%,3.8%,14.1%,7%,-10.2%
CCCc1cc2c(cc1CSc1ccccc1C(=O)O)OCO2,-13.6%,-8.75%,-1.9%,-84.7%,-7.6%,-12.4%
CC(C)Oc1cc2c(cc1O)CC[C@@H]1[C@@H]2CC[C@]2(C)[C@@H](O)CC[C@@H]12,45.9%,8.2%,63.7%,33%,56.9%,44.1%
N[C@@H]1c2c(Br)sc(Br)c2C(=O)[C@H]1Br,-5.35%,-2.85%,5.6%,5.95%,-7.05%,-17.4%
O=[N+]([O-])c1cccc(N=Cc2ccc(Cl)cc2)c1,-29.9%,-17.8%,-62.5%,-0.7%,-0.05%,-11.1%
O=S(=O)(Cl)C1c2ccccc2-c2ccccc21,22.4%,20.1%,12.5%,15.7%,23.2%,23.4%
CC(=O)Nc1ncc(Sc2ccc([N+](=O)[O-])cc2)s1,-6.5%,-30.9%,-8.35%,15.3%,-11.8%,5.65%
O=C(CC(c1ccccc1)C1CCCN(c2ccccc2)S1(=O)=O)c1ccccc1 (stereo unspecified),26.6%,1.2%,11.1%,16.9%,-3.05%,23.1%
CC12CCCC=C1C(C)(C)C(O)CC2 (stereo unspecified),3.45%,1.7%,2.95%,7.3%,-26.8%,0.8%
Cc1cc(C)n(C2OC(CO)C(O)C(O)C2O)c(=S)c1C#N (stereo unspecified),21.1%,14.8%,29.6%,5.4%,8.4%,35.4%
Oc1cc(CN2CCOCC2)c(O)c(CN2CCOCC2)c1,14.7%,8.95%,21.1%,20%,7.7%,24.6%

SMILES,growth inhibition [1],growth inhibition [2],growth inhibition [3],growth inhibition [4],growth inhibition [5],growth inhibition [6]
O=C1CC(c2ccccc2)Oc2cc(O)cc(O)c21 (stereo unspecified),9.1%,-30.8%,9.2%,22.6%,-14.4%,16.7%
COCC(Cl)/C(N)=N\S(=O)(=O)c1ccc(Cl)cc1 (stereo unspecified),5.8%,-17.4%,15.2%,14.8%,26.2%,4.95%
COc1ccc(NC(=O)Nc2cc(Cl)ccc2C)c(Cl)c1,0.7%,36%,29.8%,-3.35%,30.4%,29.9%
O=C(OC1COC(OC(=O)c2ccc([N+](=O)[O-])cc2)C(OC(=O)c2ccc([N+](=O)[O-])cc2)C1OC(=O)c1ccc([N+](=O)[O-])cc1)c1ccc([N+](=O)[O-])cc1 (stereo unspecified),-6.15%,1.65%,-9.9%,-16.9%,-1.3%,4.3%
COc1ccc(/C=N/Nc2nc3ccccc3c(=O)n2-c2ccccc2)c(OCc2ccccc2)c1,4.7%,5.2%,5.5%,-0.1%,9%,9.85%
CCCOc1ccc(C2=C(c3ccccc3)C(=O)C(c3ccccc3)=C2c2ccccc2)cc1,34.2%,15.6%,20.6%,20.2%,2.25%,20.6%
Cc1ccc(Nc2c3ccccc3nc3ccccc23)cc1,97.9% (active),88.5% (active),93.8% (active),91.1% (active),88.2% (active),97.1% (active)
COc1ccc(-c2cn3c(nc4ccccc43)c(C)n2)cc1,-4.8%,-3.15%,16.6%,-17.9%,21%,-11.3%
c1ccc(-c2nnsc2-c2ccccc2)cc1,17.5%,-4.35%,27.6%,10.8%,-3.9%,20.4%
COc1ccc2ccccc2c1C1/C(=N/O)CCc2ccccc21 (stereo unspecified),30.4%,15.2%,12.2%,-37.3%,10.6%,14.7%
CC(C)(C)c1ccc(SC(=O)Nc2cccc(Cl)c2Cl)cc1,8.35%,14.3%,18.1%,13.8%,24.4%,20.9%
Cc1nc(=S)c2cnn(-c3ccccc3)c2[nH]1,-15.4%,-21.2%,-3.9%,-57.2%,-27.1%,-0.6%
CC(C)OC(=O)C(=O)OC(C)C,14.3%,20.1%,-24.3%,0.1%,0.85%,1.85%
Clc1ccc(C(=C=C(c2ccccc2)c2ccccc2)c2ccc(Cl)cc2)cc1,33.7%,13.8%,-4.4%,20.7%,5.55%,25.9%
COc1cc(CC2c3cc(OC)c(OC)cc3CCN2C)ccc1O (stereo unspecified),-22.3%,-17.9%,-5.75%,-9.2%,-15.6%,-3.35%
O=C(O)/C=C1/CCC(=O)O1,-5.25%,-0.2%,0.05%,10.8%,20.1%,-0.65%
O=C(Nc1ccccc1-c1ccccc1)c1ccccc1,1.15%,-11.5%,20.1%,11.3%,45.4%,26.9%
C=CCN1C(=O)C(c2ccccc2)(c2ccccc2)NC1=S,1.7%,-32.9%,-32.1%,-20.1%,-30.6%,-41.1%
O=C(O)c1cccc(F)n1,-0.45%,2.05%,-1.8%,3.1%,-0.65%,-1.85%
COC(=O)CCCC(=O)O,4.4%,-5.2%,-2.6%,-15.4%,2.9%,8.25%
